Hit rate of the full screen: of about 2,000 compounds, about 250 (12%) were called active. For the sample, actives were picked, then their nearest neighbours and some compounds at random. Unmarked numbers belong to inactive results. Cut-off read from the data, not from the text of the source: active = hERG blockade below about -20% or above about 20%; inactive = in between.
Biological target: Voltage-gated inwardly rectifying potassium channel KCNH2 (Homo sapiens) (UniProt Q12809)
Experiment: modulators of KCNH2 ion channel function, cellular (AID 376);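 note: 0% = buffer alone and 100% = reference blocker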
Conditions: hERG-expressing cells, channel activity single-concentration screen; concentration not given here

Sequence of Voltage-gated inwardly rectifying potassium channel KCNH2 (Homo sapiens) (Q12809 whole entry, looked up): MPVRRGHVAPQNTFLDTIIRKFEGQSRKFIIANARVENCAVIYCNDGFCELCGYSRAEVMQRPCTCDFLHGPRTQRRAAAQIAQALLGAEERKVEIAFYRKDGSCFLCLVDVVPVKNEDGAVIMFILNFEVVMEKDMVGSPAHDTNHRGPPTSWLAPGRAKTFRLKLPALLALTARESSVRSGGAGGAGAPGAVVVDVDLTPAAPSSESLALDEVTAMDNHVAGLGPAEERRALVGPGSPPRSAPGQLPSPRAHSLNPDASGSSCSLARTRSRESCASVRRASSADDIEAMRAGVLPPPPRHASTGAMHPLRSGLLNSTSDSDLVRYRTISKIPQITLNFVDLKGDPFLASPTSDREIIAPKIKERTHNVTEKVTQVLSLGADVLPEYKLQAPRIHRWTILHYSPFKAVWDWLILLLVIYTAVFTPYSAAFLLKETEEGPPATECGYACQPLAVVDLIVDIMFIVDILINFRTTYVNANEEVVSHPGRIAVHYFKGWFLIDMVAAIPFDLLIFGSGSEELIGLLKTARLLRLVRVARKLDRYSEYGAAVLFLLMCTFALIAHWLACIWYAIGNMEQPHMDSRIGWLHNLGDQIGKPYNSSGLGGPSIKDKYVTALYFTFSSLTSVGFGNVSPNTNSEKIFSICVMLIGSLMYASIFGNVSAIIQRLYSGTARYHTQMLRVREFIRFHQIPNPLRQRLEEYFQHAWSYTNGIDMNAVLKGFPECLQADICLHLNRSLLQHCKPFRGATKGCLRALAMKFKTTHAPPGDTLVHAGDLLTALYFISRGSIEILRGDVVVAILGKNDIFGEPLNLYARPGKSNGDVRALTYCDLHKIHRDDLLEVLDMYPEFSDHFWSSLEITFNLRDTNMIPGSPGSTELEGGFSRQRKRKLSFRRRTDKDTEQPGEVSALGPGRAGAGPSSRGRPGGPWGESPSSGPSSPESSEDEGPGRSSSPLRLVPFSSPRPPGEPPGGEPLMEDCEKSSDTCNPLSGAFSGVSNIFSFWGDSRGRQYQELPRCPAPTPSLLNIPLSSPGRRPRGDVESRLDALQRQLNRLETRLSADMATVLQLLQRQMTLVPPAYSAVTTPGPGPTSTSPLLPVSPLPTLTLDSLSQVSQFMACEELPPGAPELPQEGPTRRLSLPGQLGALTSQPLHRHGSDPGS

SMILES	hERG blockade
Cc1cc2c(=O)[nH]c(N)nc2nc1C	-6.54%
Cc1ccc(N=Nc2c(O)c(S(=O)(=O)O)cc3cc(S(=O)(=O)O)ccc23)c(C)c1	2.33%
CC(CCC(=O)O)(c1ccc(O)cc1)c1ccc(O)cc1	4.36%
Cn1c(=O)c2[nH]c(CCNC(=O)c3ccccc3)nc2n(C)c1=O	-14%
CN1CCN(CCCN2c3ccccc3Sc3ccc(C(F)(F)F)cc32)CC1	29.9% (active)
[O-][n+]1c(CN2CCCCC2)nc2cccc3c2c1-c1ccccc1-3	41.6% (active)
O=C(O)CCCCn1cnc2c(=S)nc[nH]c21	6.53%
CN1CCc2ccccc2C1Cc1ccccc1NC(=O)c1sc2ccccc2c1Cl (stereo unspecified)	23.1% (active)
CC(=O)C1CCC2C1(C)CC=C1C23C=CC2(CC(O)CCC12C)C(C(=O)O)C3C(=O)O (stereo unspecified)	3.22%
CN1CCCC1c1cccnc1.O=C(O)c1ccccc1O.O=C([OH2+])c1ccccc1O.O=C([OH2+])c1ccccc1O.O=C([OH2+])c1ccccc1O.[Cu+2] (stereo unspecified)	26% (active)
C[N+]1(C(CO)Cc2c[nH]c3ccccc23)Cc2ccccc2C1 (stereo unspecified)	1.67%
CC1(C)N=C(N)N=C(N)N1c1cccc(OCc2cccc(N)c2)c1	4.96%
COc1cc(NCCC(=O)O)c2ncccc2c1	11.9%
OC(COc1ccccc1)CN1CCCCC1 (stereo unspecified)	-2.64%
NC(=O)C(=Cc1ccncc1)c1cccc2ccccc12	-12.9%
O=C1CNCCCN2CCN(CCCNCC(=O)Nc3ccc(cc3)S(=O)(=O)c3ccc(cc3)NC(=O)CNCCCN3CCN(CCCNCC(=O)Nc4ccc(cc4)S(=O)(=O)c4ccc(cc4)N1)CC3)CC2	5.8%
COc1cccc(CSCC(=O)O)c1	3.08%
Cc1ccc2c(c1)NC(c1ccc(C(=O)O)cc1)c1cccn1-2 (stereo unspecified)	-13.1%
COc1cccc2c1C(=O)c1c(O)c3c(c(O)c1C2=O)CC(O)(C(=O)CO)CC3OC1CC(N)C(O)C(C)O1 (stereo unspecified)	3.44%
CC(CCCC1SCC2NC(=O)NC21)C(=O)O (stereo unspecified)	6.78%
NCCNC(=S)S	5.6%
CCOc1ccccc1Nc1ccc(N)cc1S(=O)(=O)O	0.163%
CC12CCC3c4ccc(O)cc4CCC3C1CCC2OC(=O)CCC1CCCC1 (stereo unspecified)	6.8%
CS(=O)(=O)N(CC(=O)O)Cc1ccccc1	12.2%
N=c1ncn(CC=Cc2ccccc2)c2nc[nH]c12	15.2%
C=C(C)COc1ccc2c(c1)CCC1C2CCC2(C)C(=O)C(=NO)CC12 (stereo unspecified)	0.877%

Source: PubChem BioAssay AID376 (PDSP, 2006)
